# Assay results reported in PubChem BioAssay AID651635 (National Center for Advancing Translational Sciences (NCATS), 2012).
# The campaign covered roughly 400,000 compounds. About 1,900 (0.47%) were called active. Roughly 14% stayed inconclusive and do not appear here. Only a selection was taken, and actives are over-represented in it overall. Values without a mark were called inactive. Calls come from the whole dose curve; as a rule, active = well fitted cell-killing curve with a large enough effect; inconclusive = small, poorly fitted or top-dose-only effect, or effect the other way; inactive = no such curve, though single readings can be large or run the other way.
# Assay: Viability Counterscreen for Primary qHTS for Inhibitors of ATXN expression; note: nearly all actives have a fitted effect of over 40% in size
# Conditions: S2 cells (HEK-293 line with an ATXN2-luciferase reporter) viability, CellTiter-Fluor protease fluorescence, 24 h; series mostly up to 56.7 µM; activity change, negative = cytotoxicity: at the top concentration
# Text: Spinocerebellar ataxia type 2 (SCA2) is a multisystem neurodegenerative disease caused by a dominantly-acting mutation leading to expansion of a polyQ domain in the ataxin-2 protein (ATXN2). SCA2 patients develop progressive ataxia and later lose function in other neuronal systems. Prominent parkinsonian signs develop in some patients. Similar to many neurodegenerative disorders, no symptomatic or disease-modifying treatments are known.
# The primary objective of the proposed research is to identify compounds inhibiting ATXN2 expression and to test them for efficacy in SCA2 mouse models. To this end, we have developed a cell-based assay paired with an in vivo mouse model using identical luciferase expression constructs. This approach takes advantage of an ATXN2-luciferase transgene, with the luciferase gene flanked by the upstream and downstream portions of the ATXN2 gene. This primary assay was tested against the NIH Molecular Libraries Small Molecule Repository (MLSMR).
# NIH Chemical Genomics Center [NCGC]
# NIH Molecular Libraries Probe Centers Network [MLPCN]
# Assay Submitter (PI): Daniel Scoles, University of Utah
# PROTOCOL TABLE (as described by Inglese J, Shamu CE and Guy RK. 2007)
# SEQUENCE No. (e.g., 1, 2, 3, etc.); […] (e.g., Cells, Incubation, Reagent, etc.); VALUE; DESCRIPTION.
# 1; Cells; 4 uL; white, solid bottom, 1536-well Greiner assay plate.
# 2; Incubation; 2 hr; 37 degree C in 5% humidified CO2.
# 3; Compounds; 23 nL; Kalypsis pintool (Wako USA) equipped with a 1536-well pin head.
# 4; Incubation; 24 hr; 37 degree C in 5% humidified CO2.
# 5; Reagent; 1 uL; Gly-Phe-7-Amino-4-trifluoromethylcoumarin.
# 6; Incubation; 30 min; 37 degree C in 5% humidified CO2.
# 7; Detection; Fluorescence; ViewLux plate reader (PerkinElmer).
# 8; Reagent; 3 uL; SteadyGlo luciferase solution (Promega).
# 9; Incubation; 5 min; room temperature.
# 10; Detection; Luminescence; ViewLux plate reader (PerkinElmer).
# NOTES (numbers refer to Sequence numbers above)
# 1. S2 cells expressing ATXN2-luciferase reporter were suspended in phenol-red free DMEM and dispensed in assay plates using a Multidrop Combi dispenser (Thermo Fisher Scientific).
# 2. Assay plates were incubated. Evaporation was prevented by covering assay plates with metal lids containing holes to allow gas diffusion.
# 3. […] Vehicle-only plates, with DMSO being pin-transferred to columns 5-48, were inserted uniformly at the beginning and the end of each library to monitor and record any shifts in assay performance.
# 5. 125 uM Gly-Phe-7-Amino-4-trifluoromethylcoumarin (MP Biomedicals) working concentration was used at a final concentration of 25 uM.
# 7. To assess cell viability; the assay plates were read using the ViewLux high-throughput CCD imager (PerkinElmer), wherein single end-point fluorescence measurement was acquired (excitation 405/10; emission 540/25 nm).
# 8. Detection reagent SteadyGlo Luciferase (Promega) was added to the assay plate.
# 10. Luminescence is then measured on the ViewLux imager equipped with a clear emission filter using a 2 sec exposure. All screening operations were performed on a fully integrated robotic system (Kalypsys) containing one RX-130 and two RX-90 anthropomorphic robotic arms (Staubli).
# Inglese J, Shamu CE and Guy RK, Reporting data from high throughput screening of small molecule libraries, Nature Chemical Biology, 2007, 3(8): 438-441. doi.org/10.1038/nchembio0807-438.
# Potency is the fitted concentration of half-maximal effect.
Structure (SMILES),"activity change, negative = cytotoxicity [%]",Potency
CCOP(=O)(OCC)C(Cc1ccccc1)N=C(c1ccccc1)c1ccccc1 (centres undefined),-21.5,
O=C1CCNCCN1[C@H](CO)Cc1ccccc1,-14.8,
CNc1cncc(-c2ccc(NS(C)(=O)=O)cc2)n1,29.4,
CC(C)(CCl)C(=O)Nc1ccc(Sc2ccc(F)cc2)cc1,-39,
CC(=O)O[C@H]1CC[C@@]2(C)C(=CC[C@@H]3[C@@H]2CC[C@]2(C)C(c4cccnc4)=CC[C@@H]32)C1,-2.28,
Cn1nccc1C(=O)NCC1CCC2(CCN(Cc3c(O)ccc4ccccc34)CC2)O1 (centres undefined),-8.44,
CCOC(=O)N1CCN(S(=O)(=O)c2ccc(OC)cc2)CC1,-16.8,
Cc1cccc(C)c1NC(=O)c1ccc(N)cc1,0.704,
O=C1CC(c2ccccc2)=NN1c1ccc([N+](=O)[O-])cc1,,21.2 µM (active)
Cc1cnc(C)c(-c2cc(F)c3c(c2)CC(CNC(=O)c2cccc(Cn4cccn4)c2)O3)n1 (centres undefined),-19.6,
COC(=O)C1CCCCN1Cc1ccc2c(c1)CN(Cc1cc(OC)c3c(c1)OCO3)CCO2 (centres undefined),-12.7,
COCc1c(C(=O)NC2CCCCC2)cnn1-c1nccc(-c2ccccc2OC)n1,1.68,
COc1ccc(-c2cc(NC=O)c3ncc(-c4ccccc4)n3c2)cc1OC,-34.1,
COc1cccc(CN(C)C(=O)CC[C@H]2O[C@@H](n3cnc4c(NC(=O)c5ccccc5)ncnc43)[C@H](O)[C@@H]2O)c1,-19.7,
CCCCOC(=O)/C(C#N)=C/c1ccc(-c2cccc(C(F)(F)F)c2)o1,-14.9,
C=CC[C@H](CC(=O)OC(C)(C)C)C(=O)OC[C@H]1CCCN1C(=O)[C@H](CC=C)CC(=O)N(CCO)Cc1ccccc1,-32.5,
CCCCN1C(=O)C(C)=C(C)C1OCCc1ccc(OC)c(OC)c1 (centres undefined),-10.5,
COc1ccc(CN2CCC3(CCC(CNC(=O)c4ccco4)O3)CC2)cc1OC (centres undefined),-18.1,
COC(=O)c1ccccc1-c1cc(C)cc2c1OC(CNC(=O)C1CCOC1)C2 (centres undefined),-11.1,
COc1cc(C)c(CN2CCc3nnc(C(C)NC(=O)c4cccnc4)n3CC2)cc1C (centres undefined),-8.61,
COc1ccc(-c2csc(Nc3cccc(C)n3)n2)cc1OC,-29.7,
Cc1ccc2c(C)nc(N3CCCC(C(=O)NC(C)(C)CO)C3)nc2c1 (centres undefined),-1.89,
Cc1ccc(-c2ccnc(-n3ncc(C(=O)N(C)Cc4cccc5ncccc45)c3C3CC3)n2)o1,-9.53,
Cc1nc2cc(NC(=O)[C@@H]3C[C@@H](Sc4ccccn4)CN3Cc3ccccc3C)ccc2s1,-14.5,
CCOC(=O)[C@]12CCCC=C1N(Cc1cccc3ccccc13)C(=O)[C@H](CC(=O)NCC13CC4CC(CC(C4)C1)C3)C2,-27.9,

Structure (SMILES),"activity change, negative = cytotoxicity [%]",Potency
COc1ccc(-c2cc(C)nc3nc(N)nn23)cc1,0.852,
Cc1oc(-c2cccc(NC(=O)c3ccccc3)c2)nc1CNC(=O)c1cnc2ccccn2c1=O,-18.1,
O=C(Nc1ccccc1Cl)/C(Cl)=C(\Cl)S(=O)c1ccccc1 (centres undefined),,3.55 µM (active)
CN(C)C(=O)[C@@H]1C[C@@H](Sc2nc3ccccc3[nH]2)CN1Cc1ccc(Cl)cc1,-16.4,
O=C(CCl)Nc1cccc(CP(=O)(c2ccccc2)c2ccccc2)c1,,14.1 µM (active)
COc1cc(NC(=O)c2[nH]cnc2C(N)=O)cc(C(=O)Nc2cccc(C(F)(F)F)c2)c1,,10 µM (active)
COC(=O)c1cc(OC)ccc1-c1ccc(OC)cc1,7.37,
Cc1cc(C(=O)NCC2Cc3cccc(-c4cncnc4)c3O2)c(C)o1 (centres undefined),-10.9,
C/C(=N\NC(=O)Cc1ccc(Cl)cc1)c1ccccn1,,5.62 µM (active)
CN[C@H]1C[C@H]2c3cc(Oc4ccccc4C)ccc3CCN2C(=O)[C@H]1[C@H](C)O,-34.6,
COc1ccc(NC(=O)C2Cc3c(-c4ccc5c(c4)OCO5)ccnc3O2)cn1 (centres undefined),-16.8,
CCOc1ccccc1C(=O)Nc1ccc(S(=O)(=O)N2CCCCC2c2cccnc2)cc1 (centres undefined),-18,
C=C1C(=CC=C2CCC[C@]3(C)[C@@H]([C@H](C)C=C[C@H](C)C(C)C)CC[C@@H]23)C[C@@H](O)C[C@@H]1O,13.1,
CC(C)(C)OC(=O)N1CCN(C(=O)c2[nH]c(C(F)(F)F)nc2-c2ccccc2)CC1,6.95,
CCOc1ccc(N2CC(c3nc4ccccc4n3CCOc3ccc(OC)cc3)CC2=O)cc1 (centres undefined),-34.3,
O=C(CC1N=C2c3ccccc3N=C(SCc3cccc(Cl)c3)N2C1=O)NCc1ccc2c(c1)OCO2 (centres undefined),,31.6 µM (active)
CC(C)N=C1CCCC1C(=S)SSC(=S)C1CCCC1=NC(C)C (centres undefined),,0.282 µM (active)
CN(C)CCN1CCN(c2cc(-c3cccc(Cl)c3)nc3ccnn23)CC1,-1.53,
COCCCNC(=S)N(Cc1ccccc1)Cc1ccc(F)cc1,-7.99,
C=CC[C@@H](CC(=O)N[C@@H](CO)Cc1ccccc1)C(=O)NCCOC(=O)[C@@H](CC=C)CC(=O)OC(C)(C)C,-17.6,
OC[C@@H]1CN(Cc2ccncc2)C[C@H](n2cnc3c(N4CCN(c5ccccc5)CC4)ncnc32)O1,-36,
COc1ccccc1-c1ccc(C(=O)N(C)C(C)c2ccon2)c(N2CCN(c3ccccc3F)CC2)n1 (centres undefined),-15.6,
COc1ccc(C(N)c2csc(NC(=O)Nc3cccc(C(F)(F)F)c3)n2)cc1 (centres undefined),,17.8 µM (active)
Cc1cccc(C(=O)Nc2ccc(S(=O)(=O)N3CCCCC3c3cccnc3)cc2)c1 (centres undefined),,14.1 µM (active)
